# Measurements taken from PubChem BioAssay (EPA / NIEHS).
# Inconclusive results are not listed. Calls of active or inactive are those of the source. Rule for the calls: active = hit-call score of the fitted dose curve at least 0.9, where 1 is the maximum; inconclusive = response in the unintended direction; inactive = score below 0.9.
# Tests used:
# [1] = target: human Acetylcholinesterase (AChE), ACHE (gene 43) (UniProt P22303); experiment: NVS_ENZ_hAChE: NovaScreen (NVS) Enzymatic Assay for human Acetylcholinesterase (AChE) (AID 2283129)
# Chain of human Acetylcholinesterase (AChE), ACHE (gene 43) (P22303 whole entry, looked up): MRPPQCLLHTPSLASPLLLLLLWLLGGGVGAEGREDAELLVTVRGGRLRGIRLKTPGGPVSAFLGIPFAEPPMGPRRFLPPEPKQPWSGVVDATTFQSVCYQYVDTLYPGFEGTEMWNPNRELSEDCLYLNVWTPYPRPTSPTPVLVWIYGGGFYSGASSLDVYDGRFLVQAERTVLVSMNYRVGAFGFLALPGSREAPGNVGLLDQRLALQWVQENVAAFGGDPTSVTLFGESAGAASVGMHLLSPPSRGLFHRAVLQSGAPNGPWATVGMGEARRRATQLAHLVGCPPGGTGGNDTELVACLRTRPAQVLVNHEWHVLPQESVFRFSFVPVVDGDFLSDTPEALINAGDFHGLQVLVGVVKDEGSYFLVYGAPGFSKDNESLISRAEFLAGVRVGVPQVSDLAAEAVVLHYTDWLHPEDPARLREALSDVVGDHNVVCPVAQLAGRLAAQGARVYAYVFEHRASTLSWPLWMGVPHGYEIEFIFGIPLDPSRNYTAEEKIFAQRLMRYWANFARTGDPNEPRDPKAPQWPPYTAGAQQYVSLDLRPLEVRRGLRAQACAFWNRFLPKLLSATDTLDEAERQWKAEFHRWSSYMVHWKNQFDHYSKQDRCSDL
# How it was run: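 Cell-free colorimetric enzyme-activity assay; compounds read 0.33 hour after dosing, loss of signal vs DMSO baseline. Primary screen in duplicate at 25 uM single concentration, with active compounds retested in concentration series.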
# [2] = target: Protein deacetylase HDAC6 (Homo sapiens) (UniProt Q9UBN7); experiment: NVS_ENZ_hHDAC6: NovaScreen (NVS) Enzymatic Assay for human Histone Deacetylase 6 (HDAC6) (AID 2283164)
# How it was run: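 Recombinant human HDAC6 with fluorescent substrate, 1 h; product separated from substrate by electrophoretic mobility shift. Primary screen in duplicate at 25 uM; actives retested singly in concentration-response up to 50 uM, fitted relative to DMSO.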
# [3] = target: rat Monoamine Oxidase, MAO-B, Central (MAOBC), Maob (gene 25750) (UniProt P19643); experiment: NVS_ENZ_rMAOBC: NovaScreen (NVS) Enzymatic Assay for rat Monoamine Oxidase, MAO-B, Central (MAOBC) (AID 2283238)
# Chain of rat Monoamine Oxidase, MAO-B, Central (MAOBC), Maob (gene 25750) (P19643 whole entry, looked up): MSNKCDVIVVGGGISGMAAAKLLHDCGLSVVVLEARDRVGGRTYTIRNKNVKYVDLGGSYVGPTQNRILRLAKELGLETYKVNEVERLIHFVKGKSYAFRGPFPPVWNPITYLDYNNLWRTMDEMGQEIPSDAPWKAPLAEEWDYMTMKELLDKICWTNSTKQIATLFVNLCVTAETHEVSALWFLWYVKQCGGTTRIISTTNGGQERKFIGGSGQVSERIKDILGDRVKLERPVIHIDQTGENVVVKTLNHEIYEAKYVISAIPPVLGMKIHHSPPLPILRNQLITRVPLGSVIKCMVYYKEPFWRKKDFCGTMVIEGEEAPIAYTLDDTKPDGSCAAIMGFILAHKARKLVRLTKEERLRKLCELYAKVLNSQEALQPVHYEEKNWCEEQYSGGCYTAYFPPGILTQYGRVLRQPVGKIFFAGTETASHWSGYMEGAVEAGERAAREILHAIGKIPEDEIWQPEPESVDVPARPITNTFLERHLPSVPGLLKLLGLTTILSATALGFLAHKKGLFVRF
# How it was run: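 MAO-B activity in rat brain tissue preparation, cell-free, measured radiometrically by scintillation counting 1.17 h after dosing. Screened in duplicate at 25 uM; actives then in concentration-response up to 50 uM. Loss of signal versus DMSO scored.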
# [4] = target: rat Monoamine Oxidase, MAO-B, Peripheral (MAOBP), Maob (gene 25750) (UniProt P19643); experiment: NVS_ENZ_rMAOBP: NovaScreen (NVS) Enzymatic Assay for rat Monoamine Oxidase, MAO-B, Peripheral (MAOBP) (AID 2283242)
# Chain of rat Monoamine Oxidase, MAO-B, Peripheral (MAOBP), Maob (gene 25750) (P19643 whole entry, looked up): as above
# [5] = target: human Aurora Kinase A - serine/threonine-protein Kinase 6 (AurA), AURKA (gene 6790) (UniProt O14965); experiment: NVS_ENZ_hAurA: NovaScreen (NVS) Enzymatic Assay for human Aurora Kinase A - serine/threonine-protein Kinase 6 (AurA) (AID 2283142)
# Chain of human Aurora Kinase A - serine/threonine-protein Kinase 6 (AurA), AURKA (gene 6790) (O14965 whole entry, looked up): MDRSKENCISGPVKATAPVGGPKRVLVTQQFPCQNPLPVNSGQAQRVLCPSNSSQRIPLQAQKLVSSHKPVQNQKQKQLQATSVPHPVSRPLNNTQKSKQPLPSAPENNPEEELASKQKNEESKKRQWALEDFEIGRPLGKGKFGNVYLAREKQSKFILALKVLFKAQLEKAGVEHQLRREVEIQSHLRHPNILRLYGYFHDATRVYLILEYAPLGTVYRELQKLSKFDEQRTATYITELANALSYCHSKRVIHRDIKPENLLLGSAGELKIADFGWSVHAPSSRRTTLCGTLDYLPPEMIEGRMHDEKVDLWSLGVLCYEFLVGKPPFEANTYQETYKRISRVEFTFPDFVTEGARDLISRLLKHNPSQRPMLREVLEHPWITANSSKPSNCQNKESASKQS
# How it was run: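 Cell-free enzymatic assay with human Aurora A, 1 hour after dosing. Fluorescent substrate turnover detected after electrophoretic mobility shift separation of substrate and product. Screened at 25 uM, actives retested in concentration-response up to 50 uM.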
# [6] = target: human p21 Activated Kinase 4 (PAK4), PAK4 (gene 10298) (UniProt O96013); experiment: NVS_ENZ_hPAK4: NovaScreen (NVS) Enzymatic Assay for human p21 Activated Kinase 4 (PAK4) (AID 2283189)
# Chain of human p21 Activated Kinase 4 (PAK4), PAK4 (gene 10298) (O96013 whole entry, looked up): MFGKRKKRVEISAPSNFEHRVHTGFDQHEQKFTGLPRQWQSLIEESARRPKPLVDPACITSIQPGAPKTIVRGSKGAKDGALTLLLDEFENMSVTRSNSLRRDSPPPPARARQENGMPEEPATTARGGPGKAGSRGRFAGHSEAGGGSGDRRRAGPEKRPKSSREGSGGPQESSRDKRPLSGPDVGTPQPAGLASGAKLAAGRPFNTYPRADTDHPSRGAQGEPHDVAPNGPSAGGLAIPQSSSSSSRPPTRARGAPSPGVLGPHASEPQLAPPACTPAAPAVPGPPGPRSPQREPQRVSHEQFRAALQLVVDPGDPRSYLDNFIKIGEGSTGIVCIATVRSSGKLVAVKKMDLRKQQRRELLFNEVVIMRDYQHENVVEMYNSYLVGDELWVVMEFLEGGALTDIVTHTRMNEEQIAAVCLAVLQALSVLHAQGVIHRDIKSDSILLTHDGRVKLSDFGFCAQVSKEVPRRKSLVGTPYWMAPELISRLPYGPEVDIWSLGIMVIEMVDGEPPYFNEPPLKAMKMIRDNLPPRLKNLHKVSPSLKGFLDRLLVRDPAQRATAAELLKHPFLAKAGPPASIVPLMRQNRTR
# How it was run: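 Cell-free recombinant human PAK4 activity assay; fluorescent substrate and product separated by electrophoretic mobility shift, read 1 h after dosing. Initially tested in duplicate at 25 uM, relative to DMSO baseline.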
# [7] = target: human Neonicotinoid receptor (NNR), CHRNA2 (gene 1135) (UniProt Q15822); experiment: NVS_LGIC_hNNR_NBungSens: NovaScreen (NVS) Ligand-Gated Ion Channel Assay for human Neonicotinoid receptor (NNR) (AID 2283313)
# How it was run: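 Radioligand displacement on human neuroblastoma membranes, 2 h, filter-based scintillation counting. Primary screen in duplicate at 25 uM; chemicals passing threshold (e.g. 30% inhibition) run singleton concentration-response to 50 uM; loss of binding fitted versus DMSO.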
# [8] = target: human Epidermal Growth Factor Receptor (EGFR), EGFR (gene 1956) (UniProt P00533); experiment: NVS_ENZ_hEGFR: NovaScreen (NVS) Enzymatic Assay for human Epidermal Growth Factor Receptor (EGFR) (AID 2283151)
# Chain of human Epidermal Growth Factor Receptor (EGFR), EGFR (gene 1956) (P00533 whole entry, looked up): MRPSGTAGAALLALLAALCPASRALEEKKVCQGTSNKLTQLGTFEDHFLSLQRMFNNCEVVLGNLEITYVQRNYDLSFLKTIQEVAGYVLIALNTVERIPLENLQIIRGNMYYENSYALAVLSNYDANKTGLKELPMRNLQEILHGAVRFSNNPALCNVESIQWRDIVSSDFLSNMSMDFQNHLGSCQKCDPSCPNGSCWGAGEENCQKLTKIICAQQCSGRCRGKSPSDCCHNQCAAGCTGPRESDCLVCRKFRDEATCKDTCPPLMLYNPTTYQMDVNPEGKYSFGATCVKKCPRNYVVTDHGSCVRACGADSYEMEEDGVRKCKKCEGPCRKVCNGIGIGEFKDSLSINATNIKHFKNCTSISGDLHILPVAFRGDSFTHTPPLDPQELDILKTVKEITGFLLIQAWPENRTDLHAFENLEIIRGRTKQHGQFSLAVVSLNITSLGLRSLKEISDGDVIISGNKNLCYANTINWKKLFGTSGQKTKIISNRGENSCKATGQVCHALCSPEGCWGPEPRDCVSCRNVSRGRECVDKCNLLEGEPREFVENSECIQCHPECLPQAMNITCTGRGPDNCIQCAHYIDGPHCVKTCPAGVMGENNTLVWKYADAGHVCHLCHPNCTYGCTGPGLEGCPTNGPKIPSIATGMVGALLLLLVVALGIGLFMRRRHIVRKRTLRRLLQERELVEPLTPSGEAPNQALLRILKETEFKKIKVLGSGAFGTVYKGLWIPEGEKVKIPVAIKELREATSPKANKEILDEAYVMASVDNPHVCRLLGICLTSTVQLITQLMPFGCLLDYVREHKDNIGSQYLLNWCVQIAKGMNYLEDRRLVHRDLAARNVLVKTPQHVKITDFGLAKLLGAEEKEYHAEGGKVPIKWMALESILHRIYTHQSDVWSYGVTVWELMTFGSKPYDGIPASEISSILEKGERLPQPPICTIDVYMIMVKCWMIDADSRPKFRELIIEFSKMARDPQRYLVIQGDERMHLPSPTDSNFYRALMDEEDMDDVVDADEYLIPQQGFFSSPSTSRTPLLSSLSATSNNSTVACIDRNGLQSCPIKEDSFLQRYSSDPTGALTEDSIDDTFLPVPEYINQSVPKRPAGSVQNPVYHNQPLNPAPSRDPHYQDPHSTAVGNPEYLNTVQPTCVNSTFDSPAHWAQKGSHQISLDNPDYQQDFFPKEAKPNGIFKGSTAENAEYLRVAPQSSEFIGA
# How it was run: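 Cell-free kinase assay, fluorescence plus electrophoretic mobility shift separating substrate and product, read 1 hour after dosing; loss of signal vs DMSO. Duplicate screen at 25 uM, then concentration-response to 50 uM.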
# [9] = tested on: rat Monoamine Oxidase, MAO-A, Central (MAOAC), gene 29253; experiment: NVS_ENZ_rMAOAC: NovaScreen (NVS) Enzymatic Assay for rat Monoamine Oxidase, MAO-A, Central (MAOAC) (AID 2283243);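 note: potency refers to inhibition seen as signal drop below DMSO baseline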
# How it was run: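 Rat brain tissue extract served as the cell-free enzyme source; activity was measured by radiometric scintillation counting 1.5 hours after compound addition. Loss of signal relative to DMSO baseline indicated inhibition; primary screen at 25 uM in duplicate.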
# [10] = target: human Caspase 10 (CASP10), CASP10 (gene 843) (UniProt Q92851); experiment: NVS_ENZ_hCASP10: NovaScreen (NVS) Enzymatic Assay for human Caspase 10 (CASP10) (AID 2283133)
# How it was run: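 Recombinant human caspase-10 from E. coli, cell-free fluorogenic substrate assay read 1 h after dosing. Primary duplicate screen at 25 uM; hits (e.g. ≥30% inhibition) run singly in concentration-response up to 50 uM, normalised to DMSO.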
# [11] = target: human Caspase 2 (CASP2), CASP2 (gene 835) (UniProt P42575); experiment: NVS_ENZ_hCASP2: NovaScreen (NVS) Enzymatic Assay for human Caspase 2 (CASP2) (AID 2283135)
# Chain of human Caspase 2 (CASP2), CASP2 (gene 835) (P42575 whole entry, looked up): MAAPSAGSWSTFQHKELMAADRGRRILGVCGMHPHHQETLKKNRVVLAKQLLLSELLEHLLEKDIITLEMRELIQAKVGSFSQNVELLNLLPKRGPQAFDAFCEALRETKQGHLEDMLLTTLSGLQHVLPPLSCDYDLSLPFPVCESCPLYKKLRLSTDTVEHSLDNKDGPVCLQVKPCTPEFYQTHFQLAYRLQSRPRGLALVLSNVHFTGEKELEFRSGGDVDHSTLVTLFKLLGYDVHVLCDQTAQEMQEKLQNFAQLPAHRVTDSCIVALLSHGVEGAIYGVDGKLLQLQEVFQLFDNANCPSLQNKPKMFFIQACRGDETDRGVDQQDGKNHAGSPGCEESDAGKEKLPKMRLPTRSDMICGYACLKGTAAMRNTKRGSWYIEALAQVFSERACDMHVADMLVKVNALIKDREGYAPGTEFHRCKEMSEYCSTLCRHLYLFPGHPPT
# How it was run: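 E. coli-expressed enzyme in a cell-free protease assay, fluorescence read 1 h after dosing. Compounds at 25 uM in duplicate, with concentration-response up to 50 uM for hits; loss of signal against DMSO baseline.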
# [12] = target: human Phosphatase and Tensin Homolog (PTEN), PTEN (gene 5728) (UniProt P60484); experiment: NVS_ENZ_hPTEN: NovaScreen (NVS) Enzymatic Assay for human Phosphatase and Tensin Homolog (PTEN) (AID 2283203)
# How it was run: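 Cell-free recombinant human PTEN with fluorescent substrate; product separated by electrophoretic mobility shift and read by fluorescence 1 h after dosing. Primary screen in duplicate at 25 uM, actives followed in concentration series versus DMSO.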
# [13] = target: human AMP-activated Protein Kinase, alpha 1 (AMPKa1), PRKAA1 (gene 5562) (UniProt Q13131); experiment: NVS_ENZ_hAMPKa1: NovaScreen (NVS) Enzymatic Assay for human AMP-activated Protein Kinase, alpha 1 (AMPKa1) (AID 2283130)
# How it was run: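 Recombinant human AMPKα1 activity was measured cell-free by fluorescent substrate conversion with electrophoretic mobility-shift separation, 1 h after dosing. Duplicate single-point screening was at 25 uM; actives (≥30% inhibition) were retested in concentration-response up to 50 uM.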
# [14] = target: bovine Gamma-Aminobutyric Acid Type A Receptor BDZ, alpha 1 site (GABARa1), GABRA1 (gene 780973) (UniProt P08219); experiment: NVS_LGIC_bGABARa1: NovaScreen (NVS) Ligand-Gated Ion Channel Assay for bovine Gamma-Aminobutyric Acid Type A Receptor BDZ, alpha 1 site (GABARa1) (AID 2283321)
# How it was run: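 Radioligand competition binding on bovine cortical membranes, 0.75 h, filter-based scintillation counting. Primary single concentration 25 uM in duplicate; actives rerun in concentration-response to 50 uM max. Loss of signal fitted versus DMSO.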
# [15] = target: human Fibroblast Growth Factor Receptor 1 (FGFR1), FGFR1 (gene 2260) (UniProt P11362); experiment: NVS_ENZ_hFGFR1: NovaScreen (NVS) Enzymatic Assay for human Fibroblast Growth Factor Receptor 1 (FGFR1) (AID 2283159);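 for AC50: hits lower the signal so potencies describe inhibitors of the kinase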
# How it was run: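 Cell-free recombinant kinase with fluorescent substrate, product separated by electrophoretic mobility shift; read 1 hour after dosing, loss of signal relative to DMSO. Initial screen in duplicate at 25 uM, actives followed in concentration series.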
# [16] = target: human Raf-1 Proto-Oncogene, serine/threonine Kinase (RAF1), RAF1 (gene 5894) (UniProt P04049); experiment: NVS_ENZ_hRAF1: NovaScreen (NVS) Enzymatic Assay for human Raf-1 Proto-Oncogene, serine/threonine Kinase (RAF1) (AID 2283216)
# How it was run: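 Cell-free recombinant kinase with specific fluorescent substrate, product separated by electrophoretic mobility shift; read 1 h after dosing. Primary screen at 25 uM in duplicate; hits then run in concentration-response up to 50 uM, fitted as loss of signal versus DMSO.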
# [17] = ATG_M_32_XSP2: Attagene TRANS-FACTORIAL Multi-Species (XSP2) HepG2 Assay for M19 Transcription Factor (Internal Marker) (AID 2283826)
# How it was run: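 Transfected HepG2 (multiplexed GAL4-UAS reporters), 24 h chemical exposure, 3 nM 6-alpha-fluorotestosterone + 1.5 nM norgestrel added. RNA → oligo(dT) RT → PCR → 6-FAM primer extension → HpaI cut → CE. Fitted upward vs DMSO.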
# [18] = target: human IkappaB Kinase alpha (IKKa), CHUK (gene 1147) (UniProt O15111); experiment: NVS_ENZ_hIKKa: NovaScreen (NVS) Enzymatic Assay for human IkappaB Kinase alpha (IKKa) (AID 2283167)
# How it was run: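 Cell-free recombinant human IKKa with fluorescent substrate, product separated by electrophoretic mobility shift; read 1 hour after dosing. Primary screen duplicate at 25 uM, actives then concentration-response up to 50 uM; loss of signal relative to DMSO.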
# [19] = target: human Tyrosine Protein Kinase Receptor Tie-2 (Tie2), TEK (gene 7010) (UniProt Q02763); experiment: NVS_ENZ_hTie2: NovaScreen (NVS) Enzymatic Assay for human Tyrosine Protein Kinase Receptor Tie-2 (Tie2) (AID 2283225)
# Chain of human Tyrosine Protein Kinase Receptor Tie-2 (Tie2), TEK (gene 7010) (Q02763 whole entry, looked up): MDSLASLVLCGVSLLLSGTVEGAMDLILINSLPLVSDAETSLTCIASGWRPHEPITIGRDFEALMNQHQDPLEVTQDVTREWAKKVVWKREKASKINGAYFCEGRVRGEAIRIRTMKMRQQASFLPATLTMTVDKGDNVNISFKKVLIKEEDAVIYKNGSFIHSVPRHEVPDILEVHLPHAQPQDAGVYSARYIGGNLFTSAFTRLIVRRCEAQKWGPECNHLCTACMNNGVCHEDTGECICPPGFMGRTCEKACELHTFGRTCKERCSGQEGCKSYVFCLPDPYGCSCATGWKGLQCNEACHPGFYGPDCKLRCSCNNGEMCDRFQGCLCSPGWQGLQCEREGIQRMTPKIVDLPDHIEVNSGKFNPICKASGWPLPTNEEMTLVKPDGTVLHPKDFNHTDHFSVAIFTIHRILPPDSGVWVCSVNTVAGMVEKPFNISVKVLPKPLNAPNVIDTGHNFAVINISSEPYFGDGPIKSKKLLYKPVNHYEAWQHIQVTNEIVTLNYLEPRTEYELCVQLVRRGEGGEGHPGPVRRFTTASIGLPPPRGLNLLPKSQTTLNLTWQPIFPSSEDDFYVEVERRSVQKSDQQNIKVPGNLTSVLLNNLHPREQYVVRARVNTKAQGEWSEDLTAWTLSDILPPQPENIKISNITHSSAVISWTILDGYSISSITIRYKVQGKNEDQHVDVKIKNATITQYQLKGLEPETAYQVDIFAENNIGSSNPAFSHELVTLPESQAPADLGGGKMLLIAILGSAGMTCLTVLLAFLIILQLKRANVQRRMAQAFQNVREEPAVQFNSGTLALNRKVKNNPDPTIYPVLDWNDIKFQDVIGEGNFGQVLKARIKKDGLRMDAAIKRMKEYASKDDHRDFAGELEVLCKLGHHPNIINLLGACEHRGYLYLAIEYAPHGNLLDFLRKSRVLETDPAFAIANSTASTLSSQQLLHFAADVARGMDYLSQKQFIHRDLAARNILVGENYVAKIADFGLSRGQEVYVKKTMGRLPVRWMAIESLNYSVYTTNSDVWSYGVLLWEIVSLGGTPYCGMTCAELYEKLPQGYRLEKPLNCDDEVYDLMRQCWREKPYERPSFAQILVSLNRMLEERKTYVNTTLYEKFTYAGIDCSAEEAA
# How it was run: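 Recombinant human Tie2 kinase activity was read cell-free by fluorescence with electrophoretic mobility shift, 1 hour after dosing. The screen used 25 uM in duplicate, then concentration-response up to 50 uM. Signal loss was scored against DMSO.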
# [20] = target: rat Acetylcholinesterase (AChE), Ache (gene 83817) (UniProt P37136); experiment: NVS_ENZ_rAChE: NovaScreen (NVS) Enzymatic Assay for rat Acetylcholinesterase (AChE) (AID 2283233)
# How it was run: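 Rat brain membrane acetylcholinesterase activity measured colorimetrically 0.33 h after compound addition, loss of signal relative to DMSO. Primary screen in duplicate at 25 uM; actives re-run as concentration-response with 50 uM top concentration.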
# [21] = target: rat Oxytocin Receptor (OXT), Oxtr (gene 25342) (UniProt P70536); experiment: NVS_GPCR_rOXT: NovaScreen (NVS) G Protein-Coupled Receptor Assay for rat Oxytocin Receptor (OXT) (AID 2283330)
# How it was run: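 Radioligand displacement on rat uterine membranes, 1 h incubation, filter-based scintillation counting. Chemicals were screened in duplicate at 25 uM, and those passing threshold were retested in concentration-response up to 50 uM. Loss of binding was fitted versus DMSO.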
structure (smiles),measurement,setting,value
O=C1c2ccccc2C(=O)N1CCc1noc(-c2ccc(CN3CCCCCC3)s2)n1,AC50,[1],13.8 µM (active)
same,outcome,[2],inactive
same,AC50,[3],12.5 µM (active)
same,AC50,[4],11.4 µM (active)
O=C(c1ccc(OCCN2CCCCC2)cc1)c1c(-c2ccc(O)cc2)sc2cc(O)ccc12,AC50,[1],0.0103 µM (active)
same,outcome,[5],inactive
same,outcome,[6],inactive
same,AC50,[4],10.8 µM (active)
same,AC50,[7],16.7 µM (active)
Nc1ccc2c(c1)C(=O)c1ccccc1C2=O,outcome,[1],inactive
same,outcome,[8],inactive
same,outcome,[3],inactive
same,AC50,[9],3.68 µM (active)
O=C(O)c1[nH]n(-c2ccc(S(=O)(=O)O)cc2)c(=O)c1N=Nc1ccc(S(=O)(=O)O)cc1,outcome,[10],inactive
same,outcome,[11],inactive
same,outcome,[8],inactive
same,outcome,[12],inactive
C/C=C/C=C/C(=O)O,outcome,[13],inactive
same,AC50,[14],20.9 µM (active)
O=C(O)Cc1cc(I)c(Oc2cc(I)c(O)c(I)c2)c(I)c1,AC50,[1],2.92 µM (active)
same,AC50,[5],0.00511 µM (active)
same,outcome,[8],inactive
same,outcome,[15],inactive
same,outcome,[6],inactive
same,outcome,[16],inactive
same,outcome,[3],inactive
same,outcome,[17],inactive
CCCCCCC(CCCCCCCCCCC(=O)OCC(COC(C)=O)OC(C)=O)OC(C)=O (stereo not drawn),outcome,[1],inactive
same,outcome,[8],inactive
CC/C(=C(\c1ccccc1)c1ccc(OCCN(C)C)cc1)c1ccccc1,AC50,[1],17 µM (active)
same,outcome,[5],inactive
same,AC50,[15],33.5 µM (active)
same,outcome,[18],inactive
same,outcome,[6],inactive
same,outcome,[19],inactive
same,outcome,[17],inactive
COc1ccc2cc(S(=O)(=O)N[C@H](CC(=O)N[C@H](Cc3ccc(CN4[C@H](C)CCC[C@@H]4C)cc3)C(=O)N(C)C(C)C)c3ccc4c(c3)OCO4)ccc2c1,outcome,[1],inactive
same,outcome,[11],inactive
same,AC50,[20],30.6 µM (active)
same,outcome,[4],inactive
same,outcome,[21],inactive
COc1ccc(-n2nc(C(F)F)cc2-c2ccc(S(C)=O)cc2)cc1 (stereo not drawn),outcome,[1],inactive
same,outcome,[6],inactive
